Experimental data reported in PubChem BioAssay (NCATS).
Where “and” joins values, the source holds several entries; their conditions need not be identical. Identical values can stand only once. Results filed as inconclusive are left out. A call without a number means that no potency is given here. Calls of active or inactive are those of the source. Calls come from the whole dose curve; as a rule, active = well fitted inhibition curve with a large enough effect in the repeat runs; inconclusive = weak or mixed curves; inactive = flat fitted curve, though single readings scatter.

target: Cytochrome P450 2D6 (Homo sapiens) (UniProt P10635); assay: Cytochrome P450 family 2 subfamily D member 6 (CYP2D6) small molecule antagonists: luciferase biochemical (cell-free) qHTS assay (AID 1645840); details: P450-Glo CYP2D6 enzyme, luciferin luminescence, 1 h; series mostly up to 57.4 µM; note: nearly all actives have a fitted effect of over 55% in size
Method: National Center for Advancing Translational Sciences [NCATS] Assay Overview: Cytochrome P450 (CYP) enzymes are membrane-bound hemeproteins that play a key role in metabolism of drugs and xenobiotics. Assaying the effect of chemicals on CYP isozymes is useful to minimize the adverse drug reactions and toxicities in drug development process. Chemical compounds were tested for their effect on CYP enzyme activities by using P450-Glo (TM) screening systems (Promega Corporation, Madison, WI). These systems provide a luminescent method containing proluciferin substrates and are converted to luciferin products by CYP isozymes. The luciferin products formed are detected with a luciferin detection reagent, and the amount of light produced is proportional to CYP activity. P450-Glo (TM) CYP2D6 screening system (Catalog. No. V9890) was used to detect the compounds that interfere in CYP2D6 activity.
Assay Protocol Summary: Two ul of enzyme-substrate mix was dispensed into medium binding white/solid 1536-well plates (Greiner Bio-One North America Inc., Monroe, NC) using a Flying Reagent Dispenser (FRD, Aurora Discovery, San Diego, CA). […] The assay plates were incubated at room temperature for 10 min. Then 2 ul of NADPH regeneration solution was added to each well of the assay plates using an FRD and incubated at room temperature for 1 h. The reaction was stopped by adding 4 ul of detection reagent using an FRD and after 20 min incubation at room temperature, the luminescence signal was measured using a ViewLux plate reader (Perkin Elmer, Shelton, CT). Data were expressed as relative luminescence units.
Potency is the fitted concentration of half-maximal effect.

Chain of Cytochrome P450 2D6 (Homo sapiens) (P10635 whole entry, looked up): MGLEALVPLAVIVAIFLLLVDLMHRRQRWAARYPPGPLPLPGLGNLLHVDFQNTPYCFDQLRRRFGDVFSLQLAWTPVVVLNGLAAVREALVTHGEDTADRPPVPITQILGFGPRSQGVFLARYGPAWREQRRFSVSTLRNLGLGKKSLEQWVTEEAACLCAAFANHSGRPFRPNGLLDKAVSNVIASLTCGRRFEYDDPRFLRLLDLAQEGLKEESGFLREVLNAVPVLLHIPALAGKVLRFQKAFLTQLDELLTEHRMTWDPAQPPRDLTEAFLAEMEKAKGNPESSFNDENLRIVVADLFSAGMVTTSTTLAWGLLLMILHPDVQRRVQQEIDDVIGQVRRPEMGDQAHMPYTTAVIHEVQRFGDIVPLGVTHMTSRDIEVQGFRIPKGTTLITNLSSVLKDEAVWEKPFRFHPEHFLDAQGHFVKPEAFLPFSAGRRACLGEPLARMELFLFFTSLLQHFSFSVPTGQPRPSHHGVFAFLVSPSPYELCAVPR

Q: Which Potency does the source give for C[N+](C)(C)CCCCCC[N+](C)(C)C here?
A: inactive

Q: With Cc1ccc([C@@H]2O[C@H](CO)[C@@H](O)[C@H](O)[C@@H]2O)cc1Cc1ccc(-c2ccc(F)cc2)s1 as the compound, how does the Potency read?
A: 23.9 µM (active)

Q: With Clc1ccc(Cn2c(CN3CCCC3)nc3ccccc32)cc1 as the compound, how does the Potency read?
A: 0.309 µM (active)

Q: With O=C(O)CCC1CCC(c2cc(F)ccc2F)(S(=O)(=O)c2ccc(Cl)cc2)CC1 (stereo not given) as the compound, how does the Potency read?
A: inactive

Q: For O=c1c(-c2ccc(O)cc2)coc2cc(OC3O[C@H](CO)[C@H](O)[C@H](O)[C@H]3O)cc(O)c12 (stereo not given in full), which Potency is on record?
A: 30.1 µM (active)

Q: For Cc1cccc(Nc2nc(-c3ccncc3)cs2)c1, which Potency is on record?
A: 0.849 µM (active)

Q: How did the Potency turn out when CC(=O)Oc1cc2c(s1)CCN(C(C(=O)C1CC1)c1ccccc1F)C2 (stereo not given) was run?
A: 11 µM (active) and 10.7 µM (active)

Q: Which Potency does the source give for CC(C)OC(=O)C(C)(C)Oc1ccc(C(=O)c2ccc(Cl)cc2)cc1 here?
A: inactive

Q: Which Potency does the source give for Cn1c(N2CCCCS2(=O)=O)nc(C(=O)NCc2ccc(F)cc2)c(O)c1=O here?
A: inactive

Q: For O=C(CCCCCCC(=O)Nc1ccccc1)NO, which Potency is on record?
A: 4.9 µM (active)

Q: For CCN1CCC[C@H]1CNC(=O)c1cc(S(N)(=O)=O)ccc1OC, which Potency is on record?
A: inactive

Q: For CCS(=O)(=O)N1CC(CC#N)(n2cc(-c3ncnc4[nH]ccc34)cn2)C1, which Potency is on record?
A: inactive

Q: With O=C(O)Cc1cccc2ccccc12 as the compound, how does the Potency read?
A: inactive

Q: O=C(NC1CCOCC1)c1ccc(-c2cc(-c3cn[nH]c3-c3ccccn3)ccn2)cc1 was tested. Which Potency did it give?
A: inactive

Q: COCCOC(=O)C1=C(C)NC2=C(C(=O)CC(c3ccccc3OC)C2)C1c1cccc(O)c1 (stereo not given) was tested. Which Potency did it give?
A: 10.7 µM (active)

Q: With Cc1cnc(C(=O)O)c[n+]1[O-] as the compound, how does the Potency read?
A: inactive

Q: Which Potency does the source give for Cc1ccn(-c2ccc(-c3ncco3)cc2)c(=O)c1-c1ccc2nc(N)ncc2c1 here?
A: 16.9 µM (active)

Q: Which Potency does the source give for COCCOc1nc(-c2ccc(Cl)c(Cl)c2)n(-c2ccc(NC(=O)CCl)cc2)n1 here?
A: 0.756 µM (active)

Q: CC(C)C(=O)Nc1ncc(-c2cc(C(F)F)nn2-c2c(Cl)cccc2Cl)s1 was tested. Which Potency did it give?
A: 10.7 µM (active)

Q: COc1cc(N2CCC(N3CCN(C)CC3)CC2)ccc1Nc1ncnc(Nc2ccccc2S(=O)(=O)C(C)C)n1 was tested. Which Potency did it give?
A: inactive

Q: Which Potency does the source give for CS(=O)c1ccc(-c2nc(-c3ccc(F)cc3)c(-c3ccncc3)[nH]2)cc1 (stereo not given) here?
A: 6.74 µM (active)

Q: With CCN(CC)C(=O)c1ccc(O)c(OC)c1 as the compound, how does the Potency read?
A: inactive

Q: How did the Potency turn out when COc1ccc2cc(-c3nc(-c4ccc(S(C)=O)cc4)[nH]c3-c3ccncc3)ccc2c1 (stereo not given) was run?
A: 3.38 µM (active)

Q: COc1cccc2c1CCCC2CCCN1CCN(C2CCCCC2)CC1 (stereo not given) was tested. Which Potency did it give?
A: 2.13 µM (active)

Q: With O=c1c(-c2ccc(O)cc2)coc2cc(O)ccc12 as the compound, how does the Potency read?
A: inactive

Q: CC(=O)O[C@]1(C(C)=O)CC[C@H]2[C@@H]3C=C(Cl)C4=CC(=O)[C@@H]5C[C@@H]5[C@]4(C)[C@H]3CC[C@@]21C was tested. Which Potency did it give?
A: inactive

Q: CCc1ccc(OCc2ccccc2C(=O)Nc2ccc3nc(C)cc(N)c3c2)cc1 was tested. Which Potency did it give?
A: 0.213 µM (active)

Q: CCCCC1C(=O)N(c2ccccc2)N(c2ccccc2)C1=O was tested. Which Potency did it give?
A: inactive

Q: For COC1CCC(N(C(=O)C2CCC(C)CC2)c2cc(C3=CCCCC3)sc2C(=O)O)CC1 (stereo not given), which Potency is on record?
A: inactive

Q: How did the Potency turn out when C[C@@H](O)[C@H]1C(=O)N2C(C(=O)O)=C(S[C@@H]3CN[C@H](C(=O)N(C)C)C3)[C@H](C)[C@H]12 was run?
A: inactive

Q: How did the Potency turn out when Cc1nc(N)sc1-c1ccnc(Nc2ccc(N3CCOCC3)cc2)n1 was run?
A: inactive

Q: Which Potency does the source give for CCOC(=O)C1=C(N)Oc2ccc(Br)cc2C1C(C#N)C(=O)OCC (stereo not given) here?
A: 13.5 µM (active) and 16.9 µM (active) and 23.9 µM (active)

Q: With Cc1ccc(Nc2cc(-c3cccc(N4C(=O)c5ccccc5C4=O)c3)ncn2)cc1NS(C)(=O)=O as the compound, how does the Potency read?
A: inactive

Q: Which Potency does the source give for CN1C[C@H]2c3ccccc3Oc3ccc(Cl)cc3[C@@H]2C1 here?
A: 0.0062 µM (active)

Q: COc1ccc2c(Oc3ccc(NC(=O)c4c(C)n(CC(C)(C)O)n(-c5ccccc5)c4=O)cc3F)ccnc2c1 was tested. Which Potency did it give?
A: inactive

Q: CC(C)(C)Cn1c(N)nc2ccc(-c3[nH]c(C(C)(C)C)nc3-c3ccc(F)cc3)nc21 was tested. Which Potency did it give?
A: 15.1 µM (active)

Q: CC(C)n1nc(-c2ccc3oc(N)nc3c2)c2c(N)ncnc21 was tested. Which Potency did it give?
A: inactive

Q: With CCCCCCCCCCCC1=C(O)C(=O)C=C(O)C1=O as the compound, how does the Potency read?
A: inactive

Q: Which Potency does the source give for CC1(C)Cc2c(sc(NC(=S)NC(=O)c3ccccc3)c2C(=O)O)CO1 here?
A: inactive

Q: For O=C(O)c1c(Cl)c(Cl)c(Cl)c(Cl)c1-c1c2cc(I)c(=O)c(I)c-2oc2c(I)c(O)c(I)cc12, which Potency is on record?
A: 4.25 µM (active)
